PERK inh: block of dimerizer-induced PERK translation repression, primary screen, PERK inhibitor project, CHO PERK-DD cells, SEAP luminescence, HTS; CHO PERK-DD fusion, SEAP luminescence translation reporter; inhibition, % at 5.6 µM; 220,000 tested, 0.17% active; AID 1416, 2008;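 active = inhibition above the mean inhibition of all tested compounds plus 3 SD, set separately per screening campaign, cut at about 2.9% in these data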;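 note: PERK kinase domain activated by AP20187 dimerizer at 100 nM; 0% = DMSO with dimerizer and 100% = rapamycin at 8.4 µM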
PfM18AAP inh-1: PfM18AAP inhibitors, malaria aminopeptidase, primary screen, biochemical, QFRET, recombinant enzyme | H-Glu-NHMec fluorogenic cleavage | inhibition, % at 7.35 µM | 290,000 tested, 1.2% active | AID 1822, 2009;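 active = inhibition above the campaign mean inhibition over all tested compounds plus 3 SD, cut at about 28% in these data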;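 note: 0% = plate median of test compound wells and 100% = 2 mM ZnCl2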
eIF4E 4G PPI: eIF4E–eIF4G protein interaction inhibitors, primary screen, biochemical, uHTS, TR-FRET, eIF4GI fragment | Eukaryotic translation initiation factor 4E (Mus musculus) + Eukaryotic translation … | TR-FRET eIF4E-eIF4GI(517-606) binding, 2 h | inhibition, % at 21.7 µM | 220,000 tested, 0.37% active | AID 782, 2007;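 active = inhibition above about 30%, limit read from the data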;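 note: 0% = full FRET control wells and 100% = background wells lacking eIF4GI fragment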
PABP1 MLLE inh: inhibitors of PABP1 MLLE–PAM2 peptide binding, primary screen, biochemical, fluorescence polarization, FITC-PAM2, GST-MLLE. inhibition, % at 20 µM. Polyadenylate-binding protein 1 (Homo sapiens), P11940. 360,000 tested, 0.36% active. AID 588489, 2011; in the data active = inhibition above about 35%, passing the limit was not always enough;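 note: plate controls were DMSO wells with GST-MLLE for no effect and wells lacking GST-MLLE protein for full effect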
Target sequence (P11940 whole entry, looked up): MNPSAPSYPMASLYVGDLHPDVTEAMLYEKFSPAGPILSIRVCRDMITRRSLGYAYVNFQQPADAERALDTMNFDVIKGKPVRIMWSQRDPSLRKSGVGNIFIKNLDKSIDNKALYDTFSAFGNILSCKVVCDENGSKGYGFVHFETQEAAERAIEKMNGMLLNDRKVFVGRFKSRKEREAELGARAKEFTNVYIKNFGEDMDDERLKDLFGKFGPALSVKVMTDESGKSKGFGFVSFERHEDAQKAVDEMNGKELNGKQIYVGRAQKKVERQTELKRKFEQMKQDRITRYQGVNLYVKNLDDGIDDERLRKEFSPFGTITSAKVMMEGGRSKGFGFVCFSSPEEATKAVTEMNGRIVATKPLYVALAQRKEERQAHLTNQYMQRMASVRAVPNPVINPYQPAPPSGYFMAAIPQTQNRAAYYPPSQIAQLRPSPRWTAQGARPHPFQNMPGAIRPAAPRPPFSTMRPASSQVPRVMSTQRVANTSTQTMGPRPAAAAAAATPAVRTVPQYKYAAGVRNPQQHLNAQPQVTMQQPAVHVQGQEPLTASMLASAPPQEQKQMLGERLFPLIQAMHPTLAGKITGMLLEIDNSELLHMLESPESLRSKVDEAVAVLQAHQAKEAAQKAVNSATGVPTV
PABP polyA inh: PABP poly(A) RNA binding inhibitors, primary screen, biochemical, fluorescence polarization, uHTS | AID 2014, 2009 | Polyadenylate-binding protein 1 (Homo sapiens), P11940 | inhibition, % at 35 µM | 290,000 tested, 1% active;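 note: calls also rest on retests at 20 µM and on dose response follow-up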
eIF4H inh: human eIF4H binding inhibitors, primary screen, translation initiation inhibitor project, biochemical, uHTS, fluorescence polarization | 290,000 tested, 0.94% active | AID 2012, 2009 | eIF4H fluorescence polarization binding assay | Eukaryotic translation initiation factor 4H (Homo sapiens), Q15056 | inhibition, % at 35 µM;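 note: calls also rest on retests at 20 µM and on dose response follow-up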
PfM18AAP inh-2: PfM18AAP inhibitors, malaria aminopeptidase, confirmation, biochemical, QFRET, recombinant enzyme, triplicate | shares compounds with PfM18AAP inh-1 | 2,400 tested, 28% active | inhibition, % at 7.35 µM | H-Glu-NHMec fluorogenic cleavage | AID 2170, 2009;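 active = mean inhibition over replicate wells above the hit cutoff set for the earlier primary screen, cut at about 29% in these data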;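 note: 0% = median of test compound wells and 100% = 2 mM ZnCl2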
CTSL1 counter: cathepsin L1 inhibitors, retest, confirmation, counter-screen for PFM18AAP inhibitor project, biochemical, QFRET, triplicate; purified cathepsin L1, Z-Leu-Arg-MCA fluorescence; inhibition, % at 5.96 µM; 2,400 tested, under 10 active; shares compounds with PfM18AAP inh-1;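 active = average inhibition across replicates above the hit cutoff set in the earlier primary screen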;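 note: 0% = median of test compound wells and 100% = Z-Phe-Ala-diazomethylketone 1 µM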
Active calls of the source: *; ? = inconclusive; nt = no result shown. Shown are actives, neighbours in structure and some others; about 2.4% of the full set was active somewhere. Unless noted, the rule behind the calls is not given here.

SMILES	PERK inh	PfM18AAP inh-1	eIF4E 4G PPI	PABP1 MLLE inh	PABP polyA inh	eIF4H inh	PfM18AAP inh-2	CTSL1 counter
O=C(NCC1CCCO1)C(Cc1ccccc1)N1C(=O)C2C3C=CC(C4CC34)C2C1=O (centres undefined)	1	3	-3	5	-5	1	nt	nt
NS(=O)(=O)c1ccc(NS(=O)(=O)c2cccs2)cc1	2	4	-7	-7	-9	-10	nt	nt
Cc1ccccc1N1CCN(Cc2cc3c(cc2[N+](=O)[O-])OCO3)CC1	nt	35*	nt	-2	21	22	-26	-1
Brc1ccc2nc(CSc3ncn[nH]3)cn2c1	1	66*	2	13	-5	-13	30*	3
CCn1c(SCC(=O)NC2CCCCC2)nnc1-c1cccs1	-1	-8	-11	12	-4	4	nt	nt
O=C(CSc1ncn[nH]1)CSc1ncn[nH]1	2	48*	1	13	1	6	19	-8
COc1cc(C)nc(NS(=O)(=O)c2ccccc2)n1	1	2	2	-1	5	2	nt	nt
Cc1nnc(SCC(=O)NNC(=O)CC#N)[nH]c1=O	2	43*	7	11	-12	4	28	4
COc1ccc(NC(=O)CN(C)C(=O)CNC(=O)c2cccs2)cc1	nt	-9	nt	-4	-8	1	nt	nt
CCCc1nnc(NC(=O)C2CCCO2)s1 (centres undefined)	0	2	1	3	-8	1	nt	nt
O=C1N/C(=N\S(=O)(=O)c2ccccc2)S/C1=C\c1cc([N+](=O)[O-])ccc1O	nt	5	nt	-111	31	46	nt	nt
CCOc1cc(C2Nc3ccccc3NC3=C2C(=O)CC(C)(C)C3)ccc1O (centres undefined)	nt	37*	nt	11	?	?	-28	-8
C=CCn1c(-c2ccc(OC)c(OC)c2)n[nH]c1=S	1	36*	28	-38	-1	1	-27	-2
Cc1ccccc1/C=N/N1C(=O)CSC1=S	nt	35*	nt	31	8	2	-9	3
O=C1C2CC=C(Cl)CC2C(=O)N1c1ncn[nH]1 (centres undefined)	1	53*	3	-10	8	67	8	-6
O=C(CSc1ncccn1)NNC(=O)c1ccccc1	nt	-3	nt	-18	-1	-10	nt	nt
Cc1ccc(CN(C(=O)c2csnn2)C(C(=O)NC2CCCC2)c2cccnc2)cc1 (centres undefined)	nt	5	nt	17	6	8	nt	nt
CCOC(=O)c1cn(C2CC2)c2c(F)c(F)c(F)cc2c1=O	1	0	0	0	22	10	nt	nt
CCC1(c2ccccc2)CN(C)C1=O (centres undefined)	nt	nt	nt	18	nt	nt	nt	nt
CC(C)=CCc1c(O)ccc2c1OC(c1ccc(O)c(O)c1)CC2=O (centres undefined)	1	62*	3	-19	7	9	55*	0
Nc1ccccc1N=Nc1ccccc1N	nt	41*	nt	8	-3	-4	6	2
Cc1cc(O)c2/c(=N\N)c(-c3csc(C)n3)coc2c1	1	71*	-10	-10	7	3	48*	-1
Cc1ccc2nc(-c3ccc(O)c(O)c3)cn2c1	nt	70*	nt	4	4	23	55*	-8
O=C(NCc1ccco1)Nc1cccc([N+](=O)[O-])c1	1	0	-6	10	0	2	nt	nt
Cc1sc(NC(=O)Nc2ccccc2)c(C(N)=O)c1C	-1	37*	-2	21	7	5	5	0
CCCC(NS(=O)(=O)c1ccc(-c2ccc(=O)[nH]n2)s1)c1cccs1 (centres undefined)	nt	-5	nt	10	3	-13	nt	nt

Screening data deposited in PubChem BioAssay by several laboratories.
